# Measurements as given in the supplement of paper PMC6555819.
# Assays:
# Assay in all cases: PBM binding z-score (relative to random genomic background probes); higher = stronger binding; sequences stand for … in GC…GCGATTGACAGCGTAGAATGAAGG
# [1] = system: FXR:RXRa (NR concentration 270 nM, RXRa partner concentration 90 nM)
# Procedure, shortened: (§1)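 Ligand-free nuclear receptor dimers were applied to custom Agilent 4×180K protein-binding microarrays whose double-stranded probes carried direct-repeat seeds, single-nucleotide variants, half-site ablations and random human genomic background sequences in 34-nt variable regions. Incubation lasted 1 h. Binding z-scores were computed against the random background probes from regression-normalized fluorescence.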
# [2] = system: LXRa:RXRa (NR concentration 270 nM, RXRa partner concentration 90 nM)
# Procedure, shortened: as §1
# [3] = system: LXRa homodimer (NR concentration 270 nM)
# Procedure, shortened: as §1
# [4] = system: LXRb:RXRa (NR concentration 270 nM, RXRa partner concentration 90 nM)
# Procedure, shortened: as §1
# [5] = system: LXRb homodimer (NR concentration 270 nM)
# Procedure, shortened: as §1
# [6] = system: PPARa:RXRa (NR concentration 270 nM, RXRa partner concentration 90 nM)
# Procedure, shortened: as §1
# [7] = system: PPARg:RXRa (NR concentration 180 nM, RXRa partner concentration 90 nM)
# Procedure, shortened: as §1
# [8] = system: PPARg:RXRa 270nM:90nM, anti-RXR (NR concentration 270 nM, RXRa partner concentration 90 nM)
# Procedure, shortened: as §1
# [9] = system: PPARg:RXRa 30nM:10nM, anti-RXR (NR concentration 30 nM, RXRa partner concentration 10 nM)
# Procedure, shortened: as §1
# [10] = system: PPARg:RXRa 90nM:30nM, anti-RXR (NR concentration 90 nM, RXRa partner concentration 30 nM)
# Procedure, shortened: as §1
# [11] = system: PPARg:RXRa DBDmut IVT, anti-RXR (DBD mutation: RXRa K156A/R161A, NR concentration 270 nM, RXRa partner concentration 90 nM)
# Procedure, shortened: as §1
# [12] = system: PPARg:RXRa IVT, anti-PPARg (NR concentration 270 nM, RXRa partner concentration 90 nM)
# Procedure, shortened: as §1
# [13] = system: PPARg DBDmut:RXRa IVT, anti-PPARg (DBD mutation: PPARg1 K132A/R137A, NR concentration 270 nM, RXRa partner concentration 90 nM)
# Procedure, shortened: as §1
# [14] = system: PPARg DBDmut IVT, anti-PPARg (DBD mutation: PPARg1 K132A/R137A, NR concentration 270 nM)
# Procedure, shortened: as §1
# [15] = system: PPARg homodimer (NR concentration 180 nM)
# Procedure, shortened: as §1
# [16] = system: PXR:RXRa (NR concentration 270 nM, RXRa partner concentration 90 nM)
# Procedure, shortened: as §1
# [17] = system: PXR homodimer (NR concentration 270 nM)
# Procedure, shortened: as §1
# [18] = system: RARa:RXR (NR concentration 270 nM, RXRa partner concentration 90 nM)
# Procedure, shortened: as §1
# [19] = system: RARa homodimer (NR concentration 270 nM)
# Procedure, shortened: as §1
# [20] = system: RARb:RXRa (NR concentration 270 nM, RXRa partner concentration 90 nM)
# Procedure, shortened: as §1
Sequence,PBM binding z-score [1],PBM binding z-score [2],PBM binding z-score [3],PBM binding z-score [4],PBM binding z-score [5],PBM binding z-score [6],PBM binding z-score [7],PBM binding z-score [8],PBM binding z-score [9],PBM binding z-score [10],PBM binding z-score [11],PBM binding z-score [12],PBM binding z-score [13],PBM binding z-score [14],PBM binding z-score [15],PBM binding z-score [16],PBM binding z-score [17],PBM binding z-score [18],PBM binding z-score [19],PBM binding z-score [20]
GCGACTGGGGCTTCAGCAGGTTACCATAACTTAA,-0.296,-0.21,-0.373,0.63,-0.572,0.478,-0.166,-0.624,-0.435,-0.762,0.693,0.216,-0.978,-1.13,0.227,-0.117,-0.245,0.339,-0.857,-0.108
TTACCACGGTGAGCTGAGGTCGTTGATCCAACTC,0.647,0.233,-0.365,0.375,-1,0.798,-0.279,0.206,-0.397,-0.177,-0.205,0.363,-0.296,-0.157,-0.455,2.07,0.241,1.07,-0.639,0.544
CCTACTGGGCCATCAGGGCATTGATATCAACGTT,-0.583,-0.856,-0.715,-0.817,-0.886,0.0503,1.16,1.68,-0.00697,0.846,3.95,3.99,0.633,0.588,-0.00622,-0.679,-0.548,-0.889,-0.828,0.358
GCGACTGGGGCACCAGCAGGTTACCATAACTTAA,-0.545,-0.382,-0.495,0.0821,-1.41,1.05,1.55,1.44,-0.582,0.564,4.23,4.22,-0.601,-0.596,-0.202,0.0556,-0.64,0.555,-0.588,1.05
CAAACTAGGTCAACGTCAAAGTCGGTTTGTGCCA,3.78,2.64,0.425,1.92,0.247,5.24,8.49,6.68,4.95,6.72,8.75,8.75,5.16,4.41,2.59,1.58,0.241,2.38,0.739,4.11
ATCTAAAGGTCGAGGTGAGTATAGAGAAAGGGAA,4.67,4.45,0.751,3.06,1.17,4.61,3.83,4.02,1.72,3.16,0.937,2.41,1.38,1.16,2.16,2.7,1.07,3.32,1.18,4.33
TCACATAGGTAAAGGTGAAAGTCGAACGATATGA,1.25,1.8,0.139,1.69,-0.00674,3.07,2.67,3.48,4.04,3.75,2.47,2.45,0.764,0.579,1.1,1.19,0.504,1.75,1.33,2.05
